Laboratory results published in PubChem BioAssay.
The source made the active and inactive calls.

Assays:
[1] = system: Human papillomavirus type 1a protein E7 (residues 44-93); test: HPV1a E7 fragment binders on microarrays, primary screen, biochemical, small-molecule microarray, residues 44-93, 635 nm fluorescence (AID 1108); conditions: small-molecule microarray binding, fluorescence 635 nm; higher = more signal;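 note: E7 fragment applied at 1 µg/mL in TBST for 1 h at 4 C; score combines spot fluorescence with its signal to noise ratio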
[2] = modulators of HCV replicon luciferase signal, primary screen, HCV replication inhibitor project, Huh7 cells, luciferase reporter (AID 1109); conditions: 48 h, higher = more signal;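 note: huh7 hepatoma cells harbouring a luciferase neomycin HCV replicon reporter; luciferase luminescence as measure of HCV replicon replication; test concentration not given here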
[3] = molecular target: Left-right determination factor 2 (Homo sapiens) (UniProt O00292); test: LEFTY2 binders on small-molecule microarrays, primary screen, biochemical, small-molecule microarray, 635 nm fluorescence scan (AID 1110); conditions: LEFTY2 binding, higher = more signal
[4] = molecular target: Calmodulin-1 (Homo sapiens) (UniProt P0DP23); test: CALM1 binders on microarrays, EGTA buffer, profiling panel, biochemical, small-molecule microarray, Cy5-labelled CALM1 (AID 1111); conditions: Cy5-CALM1 binding fluorescence, higher = more signal;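 note: labelled calmodulin applied in Tris saline Tween buffer holding calcium plus EGTA and DTT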
[5] = molecular target: Calmodulin-1 (Homo sapiens) (UniProt P0DP23); test: calcium-bound CALM1 binders on microarrays, profiling panel, artefact control for SMM control-protein annotation, biochemical, small-molecule microarray, Cy5-labelled CALM1, plus calcium (AID 1112); conditions: Cy5-CALM1 binding fluorescence, higher = more signal;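 note: score merges spot fluorescence with signal to noise from triplicate slides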
[6] = small-molecule microarray binders of probe aWnt5a, primary screen, biochemical, biotinylated probe, 635/667 nm fluorescence (AID 1113); conditions: higher = more signal;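 note: score merges 667 nm fluorescence intensity with signal-to-noise per printed feature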
[7] = small-molecule microarray binders of probe aShh, primary screen, biochemical, biotinylated probe, 635/667 nm fluorescence (AID 1114); conditions: higher = more signal;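 note: probe is biotin-labelled aShh protein from a stem cell growth factor screen; measures binding of labelled protein to compounds printed on the slide; score merges feature fluorescence at 667 nm with signal-to-noise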
[8] = small-molecule microarray binders of probe aNog, primary screen, biochemical, biotinylated probe, 635/667 nm fluorescence (AID 1115); conditions: higher = more signal;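 note: probe is biotinylated aNog protein used at 0.15 µg/mL for 1 h at 4 C; z-score combines 667 nm fluorescence of each spot with its signal to noise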
[9] = molecular target: Torsin-1A-interacting protein 1 (Homo sapiens) (UniProt Q5JTV8); test: LAP1 binders from COS7 cell lysate, primary screen, small-molecule microarray, 635/667 nm fluorescence (AID 1116); conditions: COS7-hLAP1 lysate binding, 635 nm fluorescence, higher = more signal
[10] = molecular target: Alpha-bungarotoxin (Bungarus multicinctus) (UniProt P60615); test: alpha-bungarotoxin binders on microarray, profiling panel, artefact control for SMM control protein annotation, biochemical, small-molecule microarray, Alexa647 label, 635/667 nm fluorescence (AID 1117); conditions: alpha-BTX-A647 binding fluorescence, higher = more signal
[11] = molecular target: Albumin (Bos taurus) (UniProt P02769); test: bovine serum albumin binders on microarray, profiling panel, artefact control for SMM control protein annotation, biochemical, small-molecule microarray, Alexa647 label, 635/667 nm fluorescence (AID 1118); conditions: BSA-A647 binding, fluorescence 635 nm, higher = more signal;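 note: score merges 667 nm emission intensity and signal-to-noise per printed compound spot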
[12] = small-molecule microarray binders of probe aXIP, primary screen, biochemical, NeuroSMM set, 635/667 nm fluorescence (AID 1119); conditions: higher = more signal, called active from +8 up or from −8 down;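 note: probe is the protein aXip251-270 applied at 1 µg/mL to compound-printed slides; binding of probe to printed compounds measured as 667 nm fluorescence plus signal to noise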
[13] = small-molecule binders of probe aNOTCH3, primary screen, biochemical, small-molecule microarray, 635/667 nm fluorescence (AID 1120); conditions: higher = more signal;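 note: probe is a biotin-tagged antibody raised against NOTCH3 rather than NOTCH3 protein; score merges spot fluorescence near 667 nm with spot signal to noise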
[14] = small-molecule binders of probe aNOTCH2, primary screen, biochemical, small-molecule microarray, 635/667 nm fluorescence (AID 1121); conditions: higher = more signal;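 note: score merges feature fluorescence read at 667 nm with its signal to noise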
[15] = molecular target: Carbonic anhydrase 2 (Homo sapiens) (UniProt P00918); test: CAII small-molecule binders, profiling panel, biochemical, small-molecule microarray, Alexa647-labelled CAII (AID 1122); conditions: CAII-A647 binding fluorescence, higher = more signal
[16] = COS7 lysate on small-molecule microarray, probe aHis, 635 nm (AID 1123); conditions: COS7 cell lysate, fluorescence, higher = more signal;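 note: z-score combines 667nm fluorescence intensity with signal-to-noise per printed compound spot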
[17] = compound binding in COS7 lysate, probe aLAP1, primary screen, cell lysate, small-molecule microarray (AID 1124); conditions: probe aLAP1, fluorescence, higher = more signal;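 note: lysate comes from COS7 cells expressing LAP1 and is applied at 0.3 µg/mL; score merges spot fluorescence near 667 nm with signal-to-noise over triplicate slides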
[18] = system: Sam68 (KHDRBS1); test: Sam68 small-molecule binders, primary screen, biochemical, small-molecule microarray, 635 nm fluorescence (AID 1125); conditions: small-molecule microarray binding, higher = more signal;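 note: score merges 667 nm channel intensity with signal to noise over triplicate slides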
[19] = system: Chordin-like protein 2 (CHRDL2); test: CHRDL2 small-molecule binders, primary screen, biochemical, small-molecule microarray, 635 nm fluorescence (AID 1126); conditions: small-molecule microarray binding, fluorescence 635 nm; higher = more signal;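 note: printed compound slides probed with Chrdl2 protein at 4 µg/mL for 1 h at 4 C; score merges 667 nm emission intensity with signal to noise over three replicate slides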
[20] = molecular target: Concanavalin-A (Canavalia ensiformis) (UniProt P02866); test: ConA small-molecule binders, primary screen, artefact control for SMM control protein annotation, biochemical, small-molecule microarray, Alexa647 label, 635 nm (AID 1127); conditions: ConA-A647 binding fluorescence, higher = more signal;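 note: z combines 667 nm emission intensity with signal-to-noise across three replicate slides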
Concanavalin-A (Canavalia ensiformis), sequence (P02866 whole entry, looked up): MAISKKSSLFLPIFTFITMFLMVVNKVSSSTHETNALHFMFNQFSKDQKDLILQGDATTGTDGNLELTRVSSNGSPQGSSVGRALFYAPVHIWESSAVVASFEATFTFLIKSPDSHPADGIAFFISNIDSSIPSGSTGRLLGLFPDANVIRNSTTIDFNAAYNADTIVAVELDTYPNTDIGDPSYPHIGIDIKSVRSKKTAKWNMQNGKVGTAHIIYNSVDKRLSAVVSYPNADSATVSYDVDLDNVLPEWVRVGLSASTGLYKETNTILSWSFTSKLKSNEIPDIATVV

Albumin (Bos taurus), sequence (P02769 whole entry, looked up): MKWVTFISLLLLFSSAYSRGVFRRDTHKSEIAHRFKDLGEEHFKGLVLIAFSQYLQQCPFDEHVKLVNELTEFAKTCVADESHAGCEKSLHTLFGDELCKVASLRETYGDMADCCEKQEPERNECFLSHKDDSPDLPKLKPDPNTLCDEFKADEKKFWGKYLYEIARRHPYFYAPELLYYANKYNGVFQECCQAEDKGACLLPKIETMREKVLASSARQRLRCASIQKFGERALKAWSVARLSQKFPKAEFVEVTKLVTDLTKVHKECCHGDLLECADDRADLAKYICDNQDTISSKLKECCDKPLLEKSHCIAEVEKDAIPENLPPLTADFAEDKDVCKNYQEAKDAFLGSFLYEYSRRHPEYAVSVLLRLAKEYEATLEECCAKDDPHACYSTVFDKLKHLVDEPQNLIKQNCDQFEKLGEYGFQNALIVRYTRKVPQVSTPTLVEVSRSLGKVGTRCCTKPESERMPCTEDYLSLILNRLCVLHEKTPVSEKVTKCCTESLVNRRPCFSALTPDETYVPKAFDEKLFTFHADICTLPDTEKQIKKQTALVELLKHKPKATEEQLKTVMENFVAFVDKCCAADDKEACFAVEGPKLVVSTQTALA
Alpha-bungarotoxin (Bungarus multicinctus), sequence (P60615 whole entry, looked up): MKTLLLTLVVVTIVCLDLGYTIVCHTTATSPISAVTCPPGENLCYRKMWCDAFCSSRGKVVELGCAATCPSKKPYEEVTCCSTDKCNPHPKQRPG
Left-right determination factor 2 (Homo sapiens), sequence (O00292 whole entry, looked up): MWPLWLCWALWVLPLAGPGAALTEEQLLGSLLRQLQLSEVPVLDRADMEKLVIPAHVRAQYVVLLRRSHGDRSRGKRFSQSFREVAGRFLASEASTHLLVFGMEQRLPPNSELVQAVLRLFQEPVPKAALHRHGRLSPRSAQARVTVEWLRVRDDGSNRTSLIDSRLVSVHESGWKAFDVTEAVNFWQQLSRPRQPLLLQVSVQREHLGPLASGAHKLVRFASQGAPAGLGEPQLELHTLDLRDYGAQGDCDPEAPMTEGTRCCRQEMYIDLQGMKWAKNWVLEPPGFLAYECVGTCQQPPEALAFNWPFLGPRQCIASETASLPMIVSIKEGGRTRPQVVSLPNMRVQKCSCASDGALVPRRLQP
Torsin-1A-interacting protein 1 (Homo sapiens), sequence (Q5JTV8 whole entry, looked up): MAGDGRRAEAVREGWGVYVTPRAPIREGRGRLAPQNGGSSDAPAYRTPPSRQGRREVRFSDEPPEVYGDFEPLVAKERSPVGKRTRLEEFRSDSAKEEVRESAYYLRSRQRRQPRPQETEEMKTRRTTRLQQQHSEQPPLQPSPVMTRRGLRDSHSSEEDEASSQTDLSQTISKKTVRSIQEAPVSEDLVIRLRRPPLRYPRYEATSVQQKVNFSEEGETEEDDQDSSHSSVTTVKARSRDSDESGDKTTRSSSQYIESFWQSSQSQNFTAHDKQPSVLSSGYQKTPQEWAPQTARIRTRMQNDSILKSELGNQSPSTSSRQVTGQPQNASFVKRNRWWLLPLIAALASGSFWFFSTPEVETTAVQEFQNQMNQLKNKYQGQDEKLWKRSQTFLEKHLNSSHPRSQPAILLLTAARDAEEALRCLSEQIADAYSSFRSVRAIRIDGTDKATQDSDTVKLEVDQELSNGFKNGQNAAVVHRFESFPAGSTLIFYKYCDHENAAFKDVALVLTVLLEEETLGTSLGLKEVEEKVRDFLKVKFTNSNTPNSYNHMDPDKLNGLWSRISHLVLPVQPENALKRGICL

Compound	composite z-score [1]	z-score [2]	composite z-score [3]	composite z-score [4]	composite z-score [5]	composite z-score [6]	composite z-score [7]	composite z-score [8]	composite z-score [9]	composite z-score [10]	composite z-score [11]	composite Z-score [12]	composite z-score [13]	composite z-score [14]	composite z-score [15]	composite z-score [16]	composite z-score [17]	composite z-score [18]	composite z-score [19]	composite z-score [20]
O=C1[C@H]2[C@H]3[C@H](O)[C@H](O)CC(=NOC[C@@H](O)COCc4ccco4)[C@H]3CC[C@H]2C(=O)N1C[C@@H]1CCCO1	-0.317	-0.205	1.19	-0.428	-1.53	-0.0037	0.0899	-0.158	0.583	0.349	-0.483	0.382 (inactive)	-0.0976	-0.208	-0.237	-0.736	-0.353	0.293	1.38	-0.294
CCOC(=O)NN=C1C[C@@H](O)[C@@H](O)[C@@H]2[C@@H]3C(=O)N(c4ccc(F)cc4F)C(=O)[C@@H]3CC[C@@H]12	0.687	0.0324	0.292	-0.167	-0.205	-0.0087	-0.108	-0.213	0.196	-0.234	0.66	0.16 (inactive)	-0.144	-0.156	-0.103	0.218	0.196	0.591	0.312	0.307
COc1cccc([C@@H]2Oc3ccc(OC)cc3C(=O)[C@H]2O)c1	0.0299	2.25	0.386	0.111	-0.397	-0.157	-0.0211	-0.519	-0.0655	1.11	0.78	0.0773 (inactive)	-0.0377	-0.119	0.445	-0.279	0.158	0.325	0.488	0.711
O=C1C[C@@H](O)[C@@H](O)[C@@H]2[C@@H]3C(=O)N(c4cccc(Oc5ccccc5)c4)C(=O)[C@@H]3CC[C@H]12	-0.252	0.33	0.43	0.118	-0.294	-0.128	-0.366	-0.341	0.132	0.62	0.332	0.454 (inactive)	-0.085	-0.137	-0.0963	0.104	0.183	0.21	0.455	0.505
CC=CC1=C(CO)C(=O)[C@@H]2O[C@@H]2C1=O	-1.52	-2.28	1.27	-1.58	-1.61	-0.145	-0.304	0.0947	-0.822	0.177	-0.651	0.833 (inactive)	-0.109	-0.102	0.298	-0.91	-0.724	-0.533	1.45	-0.579
CCOC(=O)CCN1C(=O)[C@H]2[C@H]3[C@H](O)[C@H](O)CC(=NNC(=O)OCc4ccccc4)[C@@H]3CC[C@H]2C1=O	0.582	-0.582	0.929	0.634	-0.0903	-0.0819	-0.0035	-0.147	0.754	0.999	0.576	0.406 (inactive)	-0.0864	-0.117	0.21	-0.0034	0.32	1.19	0.393	1
O=C(NN=C1C[C@@H](O)[C@@H](O)[C@@H]2[C@@H]3C(=O)N(C[C@@H]4CCCO4)C(=O)[C@@H]3CC[C@@H]12)OCc1ccccc1	0.457	0.246	0.686	-0.817	-1.51	-0.243	0.111	-0.139	-0.306	-0.421	0.103	0.008 (inactive)	-0.0647	-0.16	-0.275	-0.12	0.373	0.794	0.909	-0.18
CCOC(=O)[C@H](CC(C)C)NC(=O)CCC1CC(OC(=O)NCCc2ccc(F)cc2)CC2(CCCC(COC(=O)NCCc3ccc(Cl)cc3)O2)O1 (stereo not given in full)	0.585	-1.19	0.839	-0.222	-0.0499	-0.0044	-0.156	-0.45	0.456	1.02	0.587	0.133 (inactive)	0.163	-0.0495	0.606	1.61	0.037	1.03	0.446	-0.485
CCOC(=O)[C@H](CC(C)C)NC(=O)CCC1CC(OC(=O)NCCc2ccc(F)cc2)CC2(CCCC(COC(=O)NCCc3ccccc3OC)O2)O1 (stereo not given in full)	1.29	-1.38	0.61	1.57	0.535	-0.119	0.157	-0.0787	0.793	0.493	0.788	0.0516 (inactive)	-0.0647	-0.0781	0.56	0.907	0.419	1.29	0.337	1.09
CCOC(=O)[C@H](CC(C)C)NC(=O)CCC1CC(OC(=O)NCCc2ccc(F)cc2)CC2(CCCC(COC(=O)NCCOc3ccccc3)O2)O1 (stereo not given in full)	1.36	-0.972	1.16	1.02	-0.129	-0.15	-0.13	-0.0965	0.531	0.947	0.671	0.0308 (inactive)	0.0496	-0.0971	0.193	1.31	-0.0164	1.23	0.324	0.931
COC(=O)[C@@H]1CC[C@H](C)[C@@H](c2ccc(C)cc2)N1C(=O)c1ccc(C=NOCC[C@@H]2C=C[C@H](OC(C)=O)[C@@H](COC(C)=O)O2)cc1	0.875	-0.852	0.465	-0.0548	-0.141	-0.0778	-0.0553	-0.37	1.41	0.646	-0.129	-0.2 (inactive)	0.088	-0.1	-0.0127	0.148	-0.552	0.926	0.772	0.658
